The values that follow come from PubChem BioAssay AID1835 (Johns Hopkins Ion Channel Center, 2009).

Among all 2,400 compounds or so, about 750 (31%) were called active. This is one part of the list. Unmarked numbers belong to inactive results.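 Rule for the calls: active = median signal gain over dofetilide-blocked control wells reaching their mean plus 3 SD, so readout 1 at least 0; inactive = the rest.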

This experiment deals with Voltage-gated inwardly rectifying potassium channel KCNH2 (Homo sapiens) (UniProt Q12809). Briefly: modulators restoring hERG flux under dofetilide – cell-based, thallium flux, duplicate retest, dofetilide IC70, confirmation (AID 1835). The settings on record: hERG cell line, FluxOR thallium flux, dofetilide-blocked; at 10 µM; stronger effect = higher value.
Sequence of Voltage-gated inwardly rectifying potassium channel KCNH2 (Homo sapiens) (Q12809 whole entry, looked up): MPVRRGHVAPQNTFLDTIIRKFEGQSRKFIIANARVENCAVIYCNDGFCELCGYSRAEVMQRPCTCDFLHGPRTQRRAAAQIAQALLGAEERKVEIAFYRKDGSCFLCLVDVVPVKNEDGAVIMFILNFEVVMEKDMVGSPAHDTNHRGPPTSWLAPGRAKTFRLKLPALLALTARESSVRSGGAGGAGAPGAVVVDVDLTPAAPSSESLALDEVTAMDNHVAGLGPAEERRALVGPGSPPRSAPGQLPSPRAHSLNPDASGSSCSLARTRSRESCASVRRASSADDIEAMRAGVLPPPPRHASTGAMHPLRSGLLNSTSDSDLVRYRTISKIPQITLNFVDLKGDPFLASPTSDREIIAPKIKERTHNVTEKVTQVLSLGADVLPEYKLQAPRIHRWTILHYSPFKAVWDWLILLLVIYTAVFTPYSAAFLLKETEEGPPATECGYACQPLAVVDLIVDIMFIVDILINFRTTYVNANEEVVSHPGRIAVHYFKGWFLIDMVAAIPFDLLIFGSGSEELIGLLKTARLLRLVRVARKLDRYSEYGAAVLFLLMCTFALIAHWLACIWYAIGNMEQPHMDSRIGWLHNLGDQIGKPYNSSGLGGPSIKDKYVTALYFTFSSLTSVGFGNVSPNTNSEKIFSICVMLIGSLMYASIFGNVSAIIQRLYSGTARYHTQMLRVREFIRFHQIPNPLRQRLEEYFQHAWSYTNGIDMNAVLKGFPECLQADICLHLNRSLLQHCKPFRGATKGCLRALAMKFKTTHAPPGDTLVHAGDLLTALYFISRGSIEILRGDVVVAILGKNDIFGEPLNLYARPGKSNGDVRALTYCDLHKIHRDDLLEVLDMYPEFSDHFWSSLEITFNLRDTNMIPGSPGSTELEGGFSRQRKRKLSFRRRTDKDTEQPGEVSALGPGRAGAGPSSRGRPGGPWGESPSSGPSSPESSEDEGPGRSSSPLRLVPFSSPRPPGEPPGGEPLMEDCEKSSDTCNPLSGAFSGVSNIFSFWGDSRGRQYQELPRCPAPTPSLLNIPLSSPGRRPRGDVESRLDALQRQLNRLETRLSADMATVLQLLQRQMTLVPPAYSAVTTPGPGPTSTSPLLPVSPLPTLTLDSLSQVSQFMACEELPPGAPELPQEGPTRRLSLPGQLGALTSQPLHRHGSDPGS
On to `Cc1ccc(C(=O)CC(=O)COc2ccc(Cl)cc2C)cc1`, for which the activity increase over dofetilide control, less the hit threshold was 24% (active). The value for `O=C1C(=O)N(CCN2CCOCC2)C(c2cccnc2)/C1=C(/O)c1ccc(Cl)cc1` (stereo not given) was -8%. With `Oc1c(Cl)cc(Cl)cc1/C=N/c1nccs1` the figure was -11%.

Take `Cn1c(=O)c(Sc2ccccc2)c(O)c2ccccc21`: the activity increase over dofetilide control, less the hit threshold was 2% (active).

For the compound `CCOc1cc(N2CCOCC2)c(OCC)cc1NC(=O)CCC1CCCC1`, the activity increase over dofetilide control, less the hit threshold is -11%.

As to `O=C(NC(=S)NCCc1ccccc1)c1cccc(Cl)c1`, the activity increase over dofetilide control, less the hit threshold was 4% (active).

`COc1cc(NC(=O)CCCOc2ccc(Cl)cc2Cl)c(C(=O)O)cc1OC`: the activity increase over dofetilide control, less the hit threshold is -6%.

As to `C/C(=N/NC(=O)c1sc(NS(=O)(=O)c2ccccc2)nc1C)c1sc(N)nc1C`, the activity increase over dofetilide control, less the hit threshold was -15%. With `O=C(CN1C(=O)c2ccccc2S1(=O)=O)NCCSCc1ccccc1Cl` the figure was -16%. `N#CCCN(Cc1ccccc1)C(=S)NC(=O)c1ccccc1`: the activity increase over dofetilide control, less the hit threshold was -3%.

In the case of `CC1=NN(C(=O)c2ccccc2Br)C(O)(c2ccc(Cl)cc2)C1` (stereo not given), the activity increase over dofetilide control, less the hit threshold was -15%.

Turning to `CCOC(=O)c1nnsc1NC(C)=O`, the activity increase over dofetilide control, less the hit threshold is -13%. The value for `Cc1nn(-c2ccccc2)c(C)c1S(=O)(=O)O` was -6%; that for `COc1ccccc1-n1cnc2cc(NS(=O)(=O)c3ccc(Br)cc3)ccc21` was -24%. The value for `O=C(NC(=S)Nc1ccccc1N1CCCC1)c1cccs1` was 0%; that for `O=C(NC(=S)Nc1nc(-c2ccccc2)cs1)c1cccs1` was 17% (active); that for `CN(C(=S)NC(=O)c1ccccc1)C1CCCCC1` was 16% (active). Regarding `COc1ccc(NC(=O)C(=O)NNC(=O)COc2ccc(Cl)cc2)c(OC)c1`, the activity increase over dofetilide control, less the hit threshold was 30% (active). On to `Cc1cc(OCC(=O)Nc2cc(S(=O)(=O)N3CCOCC3)ccc2N2CCCC2)ccc1C(C)C`, for which the activity increase over dofetilide control, less the hit threshold is -7%. With `CSc1ccc(CNc2nc3ccccc3n3cnnc23)cc1` the figure was -20%; with `O=C1CC(c2ccco2)CC2=C1C1c3ccccc3C(=O)N1c1ccccc1N2` (stereo not given), -3%. With `O=C(O)c1ccccc1NC(=O)c1cc2ccccc2oc1=O` the figure was 10% (active); with `Cc1cc(C)c2nc(NC(=O)C3CCCO3)sc2c1` (stereo not given), -8%.

For `O=c1c2ccc(Cl)cc2nc(-c2ccc([N+](=O)[O-])cc2)n1O`, the activity increase over dofetilide control, less the hit threshold is 16% (active).

In the case of `CCn1cc(CCC(=O)NCc2cccc(OC)c2OC)c2ccccc21`, the activity increase over dofetilide control, less the hit threshold is -12%. Take `O=C(Nc1nc(=O)c2ccccc2s1)c1ccc(Cl)cc1`: the activity increase over dofetilide control, less the hit threshold was 46% (active). The value for `O=C(O)c1ccccc1NC(=O)C1CCN(S(=O)(=O)c2cccc3nsnc23)CC1` was -3%. The value for `Cc1ccc(-c2nnn(CC(=O)N(CC3CCCO3)C(C(=O)NC3CCCC3)c3ccc(O)cc3)n2)o1` (stereo not given) was -7%; that for `Cc1ccc(SCc2ccc(C(=O)N3CCCC3)cc2)cc1` was 9% (active). Regarding `CCN(C(=O)c1cc2c(=O)[nH]c3ccc(C)cc3c2s1)c1ccccc1F`, the activity increase over dofetilide control, less the hit threshold was -15%.

Regarding `CCOC(=O)c1nnn(CC(=O)Nc2cccc(F)c2)c1C(=O)OCC`, the activity increase over dofetilide control, less the hit threshold was -1%. Regarding `S=c1nc(-c2ccccc2)[nH]n1-c1ccccc1`, the activity increase over dofetilide control, less the hit threshold was 54% (active). With `COc1cc(Cl)cc(C(c2c(C(=O)O)[nH]c3ccccc23)c2c(C(=O)O)[nH]c3ccccc23)c1O` the figure was -20%. With `CN(C(=S)NC(=O)c1ccc(F)cc1)C1CCCCC1` the figure was 6% (active).

Regarding `O=C(N/N=C/c1ccc(OC(F)F)cc1)C1=COCCO1`, the activity increase over dofetilide control, less the hit threshold is -8%. Turning to `Cn1c(=O)c2sccc2n(Cc2cccc(Br)c2)c1=O`, the activity increase over dofetilide control, less the hit threshold is -11%. With `Cc1ccc(C(C)C)c(OCc2n[nH]c(=S)o2)c1` the figure was -4%; with `O=[N+]([O-])c1cc(Cl)cc(/C=N/NC(=S)Nc2ccc(S(=O)(=O)N3CCOCC3)cc2)c1O`, -3%. With `CCOc1ccc(S(=O)(=O)N2CCN(Cc3ccc4c(c3)OCO4)CC2)cc1C`, the activity increase over dofetilide control, less the hit threshold is -31%. With `COc1ccc(NC(=O)C(=O)NNC(=O)C(C)Oc2ccc(Cl)cc2Cl)cc1` (stereo not given) the figure was 59% (active); with `Cc1ccc(NC(=S)NC(=O)c2cncc(Br)c2)cc1Cl`, -13%. The value for `CC(C)(C)n1nnnc1C(c1cc2cc3c(cc2[nH]c1=O)OCCO3)N1CCSCC1` (stereo not given) was -11%; that for `CCCC(=O)n1nc(-c2ccccc2)nc1N` was -17%. With `O=C(COC(=O)c1cccs1)NCCN1C(=O)CSC1=O` the figure was -9%; with `O=C(CNCC1CCCO1)N1CCCCCC1` (stereo not given), -11%. For `Cc1cccc(NC(=O)CN2C(=O)S/C(=C\c3cccn3-c3cccc(C(=O)O)c3)C2=O)c1`, the activity increase over dofetilide control, less the hit threshold is 7% (active).

For the compound `CC(C)(C)c1cc(-c2n[nH]c(=S)n2-c2ccccc2F)n[nH]1`, the activity increase over dofetilide control, less the hit threshold was 7% (active). Consider `CC(Sc1n[nH]c(=O)[nH]c1=O)C(=O)OCc1ccccc1` (stereo not given), for which the activity increase over dofetilide control, less the hit threshold is -11%. The value for `Cc1cc(Cl)ccc1OC(C)C(=O)NCCc1ccc2c(c1)OCCO2` (stereo not given) was -16%; that for `O=C(OCC(=O)N1CCOCC1)c1ccc(Cl)cc1[N+](=O)[O-]` was -13%; that for `COC(=O)C1=NN(C(=O)c2cccc(Br)c2)C(O)(c2ccc(Cl)cc2)C1` (stereo not given) was 86% (active). The value for `COc1cc(C2C(C#N)=C(N)Oc3c2ccc2ccccc32)ccc1OCC(=O)Nc1ccc(C)cc1` (stereo not given) was -19%; that for `Cc1ccc(NC(=O)CN2C(=O)S/C(=C/c3ccc(-c4cc(C(=O)O)ccc4C)o3)C2=O)cc1C` was -29%; that for `Cc1ccc2[nH]c(C(=O)O)c(-c3ccccc3)c2c1` was -16%. The value for `O=c1c(-c2cccc3ccccc23)[n+]([O-])c2ccccc2n1O` was 9% (active); that for `Cc1ccc(NC(=S)NC(=O)c2ccc(Br)o2)c(C)c1` was 0%.

Regarding `O=C(c1cccc(C(F)(F)F)c1)C1CCCN(C(=O)CCn2cnnn2)C1` (stereo not given), the activity increase over dofetilide control, less the hit threshold was -3%.

As to `Cc1ccccc1Cc1c(C)nc2c(C(=O)NCc3ccc4c(c3)OCO4)cnn2c1C`, the activity increase over dofetilide control, less the hit threshold was -11%. As to `Cn1nc(C(=O)Nc2ccc3c(c2)OCO3)c2ccccc2c1=O`, the activity increase over dofetilide control, less the hit threshold was -16%. `CCOc1ccc(NC(=S)NC(=O)c2ccco2)cc1`: the activity increase over dofetilide control, less the hit threshold is 10% (active).

On to `CCOC(=O)c1c(/N=C/C2=C(O)CCCC2=O)sc2c1CCCC2`, for which the activity increase over dofetilide control, less the hit threshold is -14%. In the case of `COc1ccc(-n2c(=S)[nH]c3ccccc3c2=S)cc1`, the activity increase over dofetilide control, less the hit threshold is -12%. The value for `COc1cc(C(=S)N2CCOCC2)ccc1OC(=O)c1ccc([N+](=O)[O-])cc1[N+](=O)[O-]` was -22%; that for `O=C(NC(=S)N1CCCC1)c1ccc(Cl)cc1` was 0%.

As for `COc1ccc(C(=O)CNc2ccccc2C#N)cc1`, the activity increase over dofetilide control, less the hit threshold was -11%. With `S=c1nc[nH]c2c1sc1nc(-c3ccccc3)c3c(c12)CCCC3` the figure was 80% (active); with `CC(C)CCNC(=O)CCc1nnc(Cc2c[nH]c3ccccc23)o1`, -9%; with `Cc1ccccc1NC(=O)C(=O)NNC(=O)COc1ccc2ccccc2c1`, 48% (active).

For the compound `Nc1cc(-c2ccc(Br)cc2)[nH]n1`, the activity increase over dofetilide control, less the hit threshold was -11%. With `O=C(NC(=S)N1CCN(c2c(Cl)cccc2[N+](=O)[O-])CC1)c1cccs1` the figure was 2% (active). The value for `COc1ccc2ncc(OC(C)=O)cc2c1` was -14%; that for `O=C(Nc1ccc(Cl)c(-c2nc3ccccc3[nH]2)c1)c1cccnc1` was -43%; that for `COc1ccc(/C=C2\SC(=N)N(c3nccs3)C2=O)cc1OC` was 30% (active).

On to `Cc1ccc(/C=N/Nc2nc(C(C)(C)C)cs2)o1`, for which the activity increase over dofetilide control, less the hit threshold was -17%.

As to `CCOC(=O)C1=C(N)Oc2cc(O)ccc2C1c1cccnc1` (stereo not given), the activity increase over dofetilide control, less the hit threshold is -12%. The value for `CCOC(=O)C1=C(C)NC(=O)NC1c1cccc(OC)c1OCc1ccccc1Cl` (stereo not given) was -11%; that for `COc1cccc2sc(Nc3nnc(-c4cccs4)o3)nc12` was 52% (active).

Take `Cc1cc(-c2cccc(Br)c2)c(C#N)c(N)n1`: the activity increase over dofetilide control, less the hit threshold was -15%. With `O=C(CNC(=S)NC(=O)c1ccc(Br)o1)c1ccccc1` the figure was -3%; with `Cc1cccc(C(=O)NC(=S)N2CCc3ccccc3C2)c1`, 32% (active); with `COc1ccc(-n2ncc3c2CC(C)(C)CC3NC(=O)c2cn[nH]c2)cc1` (stereo not given), -9%. With `NC(=O)c1cccc(N=Cc2cc(Cl)cc(Cl)c2O)c1` the figure was 6% (active); with `O=C(/C=C/c1ccccc1Cl)c1ccccc(=O)c1O`, 13% (active); with `C=CCN(CC=C)C(=S)NC(=O)c1ccc([N+](=O)[O-])cc1`, 56% (active). The value for `COc1ccc(-c2cc(C(=O)N3CCCC3)no2)cc1` was -4%; that for `O=C(NCc1ccco1)C1CCN(C(=O)Cc2ccccc2)CC1` was -7%.

For `Cc1cccc(Cn2c(O)c(N=NC(=S)Nc3ccccc3F)c3ccccc32)c1`, the activity increase over dofetilide control, less the hit threshold was 4% (active). The value for `CCOC(=O)C1CCCN(C(=S)NC(=O)/C=C/c2ccc(F)cc2)C1` (stereo not given) was -6%; that for `O=c1c(-c2ccccc2)[n+]([O-])c2ccccc2n1O` was -10%; that for `Cc1ccccc1OC(=O)n1c(=S)oc2cc(Cl)ccc21` was -1%. For `Cc1nn(C)c(C(=O)NC(=S)Nc2ccc([N+](=O)[O-])cc2)c1Cl`, the activity increase over dofetilide control, less the hit threshold was 18% (active). As for `Cc1nn(-c2ccc(Cl)cc2)c2sc(C(=O)c3c(N)n(C)c(=O)n(C)c3=O)cc12`, the activity increase over dofetilide control, less the hit threshold is 67% (active). The value for `COc1ccc(Cl)cc1C(=O)NNC(=S)NC(=O)/C=C/c1ccco1` was -4%; that for `CCCCn1nc(NC(=O)COC)c2cc3ccc(C)cc3nc21` was -22%; that for `NC(=O)[C@@H]1CCCN1Cc1nc(Cc2ccccc2Cl)no1` was -15%.

Consider `Cc1ccc(NC(=O)CN2C(=O)S/C(=C\c3cccn3-c3cccc(C(=O)O)c3)C2=O)c(C)c1`, for which the activity increase over dofetilide control, less the hit threshold is -4%. With `CCCCOC(=O)Nc1nnc(C(C)C)s1` the figure was -14%. For `COc1ccc(/C=C2\SC(c3ccc(C)cc3)=NC2=O)cc1OC`, the activity increase over dofetilide control, less the hit threshold was 112% (active). The value for `Cc1ccc(C(=O)N2CCN(c3ccccc3)CC2)cc1S(=O)(=O)N1CCCC1` was 19% (active).

Consider `Cc1nc(NCCc2ccc(S(N)(=O)=O)cc2)c2c(C)c(C)sc2n1`, for which the activity increase over dofetilide control, less the hit threshold is 2% (active).
